A short description of assay [1]: ATG_E_Box_CIS: Attagene CIS-FACTORIAL HepG2 Assay for human Enhancer Box (E-box) (AID 2282936). The conditions noted are these: HepG2 E-box cis-reporter transcription, actives raise or lower the signal. The procedure, abridged:
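DMSO served as negative control and baseline for bidirectional fitting. Human hepatoma HepG2 cells, transiently transfected with cis-reporter constructs, were dosed 24 h; reporter mRNA read by RT-PCR and capillary electrophoresis.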

The nature of assay [2]: ATG_M_61_CIS: Attagene CIS-FACTORIAL HepG2 Assay for M61 Transcription Factor (Internal Marker) (AID 2282937). The conditions noted are these: HepG2 Attagene CIS-FACTORIAL M61 internal marker reporter; actives raise or lower the signal. The method, boiled down:
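This endpoint serves as an internal background control within a multiplexed HepG2 cis-reporter panel. Cells are exposed for 24 h; reporter mRNA is amplified, fluorescently labelled and sized by capillary electrophoresis, with DMSO as negative control.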

Assay [3] can be described thus: ATG_EGR_CIS: Attagene CIS-FACTORIAL HepG2 Assay for human Early Growth Response 1 (EGR1) (AID 2282938). The settings on record: HepG2 Attagene CIS-FACTORIAL EGR reporter mRNA; actives raise or lower the signal. The method, boiled down:
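HepG2, transient MRTU transfection (cis promoters), 24 h compound. RNA → RT (oligo-dT) → PCR → 6-FAM labelling → HpaI cut → CE fluorescence. Bidirectional fit, DMSO baseline.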

Assay [4] in a line: ATG_M_19_CIS: Attagene CIS-FACTORIAL HepG2 Assay for M19 Transcription Factor (Internal Marker) (AID 2282939). The conditions noted are these: HepG2 Attagene CIS-FACTORIAL M19 internal marker reporter; actives raise or lower the signal. The method, boiled down: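 Signals come from fluorescence of labelled reporter-specific PCR fragments resolved by capillary electrophoresis, following 24 h treatment of HepG2 cells transfected with cis-promoter reporter units; activity was fitted in both directions relative to DMSO.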

A short description of assay [5]: ATG_ERE_CIS: Attagene CIS-FACTORIAL HepG2 Assay for Estrogen Response Element (ERE) (AID 2282940). The settings on record: HepG2 ERE cis-reporter, Attagene RNA transcript; actives raise or lower the signal. The procedure, abridged: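 Fluorescence of capillary-separated, FAM-labelled reporter cDNA fragments indicates reporter mRNA levels in HepG2 cells exposed to chemicals for 24 h. Transient transfection with cis-regulated units; data fitted in both directions against DMSO.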

Assay [6] in a line: ATG_Ets_CIS: Attagene CIS-FACTORIAL HepG2 Assay for human Erythroblast Transformation Specific (ETS) (AID 2282941). The settings on record: HepG2 ETS cis-reporter transcription, actives raise or lower the signal. The procedure, abridged:
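Steps: transfect HepG2 with multiple reporter units; treat compound 24 h; isolate RNA, DNase-treat, reverse-transcribe; PCR-amplify, label with 6-FAM, digest with HpaI; separate by capillary electrophoresis. Activity fitted both directions versus DMSO.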

Assay [7] concerns the target Hepatocyte nuclear factor 3-beta (Homo sapiens) (UniProt Q9Y261). Briefly: ATG_FoxA2_CIS: Attagene CIS-FACTORIAL HepG2 Assay for human Forkhead box A2 (FOXA2) (AID 2282942). The conditions noted are these: HepG2 cis-reporter transcription factor activity, 24 h; actives raise or lower the signal. The method, boiled down:
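Cells: HepG2, transient multiplex reporter transfection. Exposure 24 h. Detection: reporter-specific RT-PCR, fluorescent labelling, restriction digest, capillary electrophoresis. Analysis: bidirectional curve fit, DMSO as negative control.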

The nature of assay [8]: ATG_FoxO_CIS: Attagene CIS-FACTORIAL HepG2 Assay for human Forkhead box O (FoxO) (AID 2282943). The conditions noted are these: HepG2 Attagene cis-reporter, FoxO element, mRNA; actives raise or lower the signal. The procedure, abridged: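 HepG2, transient MRTU transfection (cis element, endogenous TFs). Dose 24 h. TriZol RNA → oligo(dT) RT → PCR → 6-FAM primer extension → HpaI cut → CE. Gain/loss vs DMSO.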

Assay [9] can be described thus: ATG_GLI_CIS: Attagene CIS-FACTORIAL HepG2 Assay for human Zinc Finger Protein GLI1 (AID 2282945). The conditions noted are these: HepG2, Attagene cis-factorial reporter mRNA, GLI element; actives raise or lower the signal. The procedure, abridged: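 Bidirectional curve fits relative to DMSO, using reporter mRNA levels from RT-PCR plus capillary electrophoresis. Cells were HepG2 transiently carrying cis-regulated reporter constructs, harvested 24 h after dosing.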

Assay [10] is described as follows: ATG_GRE_CIS: Attagene CIS-FACTORIAL HepG2 Assay for human Glucocorticoid Response Elements (GRE) (AID 2282947). The conditions noted are these: HepG2 GRE cis-reporter, Attagene multiplex mRNA; actives raise or lower the signal. The procedure, abridged: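 Assay uses human hepatoma HepG2 cells transfected with cis-promoter reporter units, exposed 24 h. mRNA from reporters detected by RT-PCR plus capillary electrophoresis; DMSO serves as negative control and baseline.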

Assay [11] is described as follows: ATG_ISRE_CIS: Attagene CIS-FACTORIAL HepG2 Assay for human Interferon Regulatory Factor 1 (IRF1) binding to an Interferon-Stimulated Response Element (ISRE) (AID 2282948). The conditions noted are these: HepG2 ISRE cis-reporter (Attagene), mRNA transcription readout; actives raise or lower the signal. The procedure, abridged: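 Transfected HepG2 (multiple reporter transcription units, cis elements) dosed 24 h. RNA → oligo(dT) RT → PCR → 6-FAM primer extension → HpaI → CE. DMSO = negative control/baseline.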

A short description of assay [12]: ATG_M_32_CIS: Attagene CIS-FACTORIAL HepG2 Assay for M32 Transcription Factor (Internal Marker) (AID 2282949).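 Note: background control marker of the multiplexed CIS panel rather than a real target.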 The conditions noted are these: HepG2 Attagene cis-factorial M32 reporter, mRNA; actives raise or lower the signal. The procedure, abridged:
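Internal background marker read-out: RT-PCR/capillary electrophoresis fluorescence of reporter transcripts from transiently transfected HepG2 cells after 24 h chemical exposure. Activity fitted bidirectionally relative to DMSO negative control.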

A short description of assay [13]: ATG_M_06_CIS: Attagene CIS-FACTORIAL HepG2 Assay for M06 Transcription Factor (Internal Marker) (AID 2282950). The conditions noted are these: HepG2 Attagene CIS-FACTORIAL M06 internal marker reporter; actives raise or lower the signal. The method, boiled down: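 HepG2 liver cells, 24 h exposure. Reporter transcripts from transfected cis-element constructs quantified by RT-PCR/capillary electrophoresis fluorescence. Bidirectional curve fit against DMSO.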

For assay [14], the target named is Hypoxia-inducible factor 1-alpha (Homo sapiens) (UniProt Q16665). Briefly: ATG_HIF1a_CIS: Attagene CIS-FACTORIAL HepG2 Assay for human Hypoxia Inducible Factor 1 (HIF1A) (AID 2282951). The conditions noted are these: HepG2 Attagene cis-factorial HIF1a reporter transcription; actives raise or lower the signal. The procedure, abridged:
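HepG2, transient cis-reporter library, 24 h dosing. RNA → RT (oligo dT) → PCR → 6-FAM primer extension → HpaI → CE. Bidirectional curve fit vs DMSO.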

The target of assay [15] is Hepatocyte nuclear factor 6 (Homo sapiens) (UniProt Q9UBC0). Briefly: ATG_HNF6_CIS: Attagene CIS-FACTORIAL HepG2 Assay for human Hepatocyte Nuclear Factor 6 (HNF6) (AID 2282952). The settings on record: HepG2 Attagene cis-factorial HNF6 reporter transcription; actives raise or lower the signal. The procedure, abridged:
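Cells are HepG2 carrying transiently transfected cis-promoter reporter units. Treatment lasts 24 h, after which reporter transcripts are reverse-transcribed, amplified, FAM-labelled and sized by capillary electrophoresis. DMSO serves as baseline.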

Assay [16] has as its target Heat shock factor protein 1 (Homo sapiens) (UniProt Q00613). The assay can be described thus: ATG_HSE_CIS: Attagene CIS-FACTORIAL HepG2 Assay for human Heat Shock Transcription Factor 1 (HSE) (AID 2282953). The settings on record: HepG2 HSE cis-reporter, Attagene RNA transcription; actives raise or lower the signal. The method, boiled down: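 Endogenous transcription factor activity captured via cis-promoter reporter units transfected into HepG2; treatment lasted 24 h. Fluorescence intensity of reporter fragments analysed with bidirectional curve fitting, DMSO baseline.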

The nature of assay [17]: ATG_MRE_CIS: Attagene CIS-FACTORIAL HepG2 Assay for human Metal Responsive Element (MRE) (AID 2282954). The conditions noted are these: HepG2 MRE cis-reporter transcription, Attagene multiplex; actives raise or lower the signal. The method, boiled down: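 After a 24 h chemical exposure, transiently transfected HepG2 cells yield RNA whose reporter sequences are amplified, FAM-labelled and sized by capillary electrophoresis. Curves are fitted bidirectionally relative to DMSO.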

Assay [18] in a line: ATG_PBREM_CIS: Attagene CIS-FACTORIAL HepG2 Assay for human Phenobarbital-responsive Enhancer Module (PBREM) (AID 2282955). The conditions noted are these: HepG2 PBREM cis-reporter, Attagene multiplexed transcription; actives raise or lower the signal. The procedure, abridged:
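HepG2, transient MRTU transfection, 24 h dosing; RNA → oligo(dT) RT → PCR → 6-FAM extension → HpaI → CE. Bidirectional fit vs DMSO.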

A short description of assay [19]: ATG_GATA_CIS: Attagene CIS-FACTORIAL HepG2 Assay for human GATA Binding Protein (AID 2282944). The settings on record: HepG2 GATA cis-element reporter, Attagene multiplex mRNA; actives raise or lower the signal. The method, boiled down: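 After transfecting HepG2 cells with multiple cis-regulated reporter units, chemicals are dosed for 24 h; isolated RNA undergoes RT-PCR and fluorescent labeling before capillary electrophoresis, with activity expressed against DMSO.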

In assay [20] the target is Bile acid receptor (Homo sapiens) (UniProt Q96RI1). The assay can be described thus: ATG_IR1_CIS: Attagene CIS-FACTORIAL HepG2 Assay for human Nuclear Receptor Subfamily 1 Group H Member 4 (NR1H4), IR1 submotif (AID 2282946). The settings on record: IR1 reporter transcription, actives raise or lower the signal. The method, boiled down: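 Cells (human HepG2) carry transiently transfected cis-promoter reporter transcription units. Compounds are incubated 24 h, total RNA is reverse-transcribed and amplified, and labelled fragments are resolved by capillary electrophoresis. Curves use DMSO as baseline.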
Sequence of Bile acid receptor (Homo sapiens) (Q96RI1 whole entry, looked up, the tested form may be a part): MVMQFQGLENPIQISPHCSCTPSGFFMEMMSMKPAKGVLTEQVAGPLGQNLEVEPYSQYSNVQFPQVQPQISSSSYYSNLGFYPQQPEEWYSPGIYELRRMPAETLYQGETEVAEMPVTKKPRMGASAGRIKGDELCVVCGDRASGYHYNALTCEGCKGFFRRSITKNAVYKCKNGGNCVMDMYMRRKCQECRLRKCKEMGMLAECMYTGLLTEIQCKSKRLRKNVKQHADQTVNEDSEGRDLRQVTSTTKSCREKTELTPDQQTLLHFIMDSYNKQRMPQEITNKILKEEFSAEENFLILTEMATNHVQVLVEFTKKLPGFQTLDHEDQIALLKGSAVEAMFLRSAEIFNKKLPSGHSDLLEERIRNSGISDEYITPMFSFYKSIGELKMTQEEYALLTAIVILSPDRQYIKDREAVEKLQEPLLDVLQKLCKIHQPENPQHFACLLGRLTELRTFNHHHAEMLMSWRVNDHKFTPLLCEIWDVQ

The values below come from PubChem BioAssay (EPA / NIEHS).

The source made the active and inactive calls. Rule for the calls: active = hit-call score of the fitted dose curve at least 0.9, where 1 is the maximum; inactive = score below 0.9.

Sequence of Heat shock factor protein 1 (Homo sapiens) (Q00613 whole entry, looked up, the tested form may be a part): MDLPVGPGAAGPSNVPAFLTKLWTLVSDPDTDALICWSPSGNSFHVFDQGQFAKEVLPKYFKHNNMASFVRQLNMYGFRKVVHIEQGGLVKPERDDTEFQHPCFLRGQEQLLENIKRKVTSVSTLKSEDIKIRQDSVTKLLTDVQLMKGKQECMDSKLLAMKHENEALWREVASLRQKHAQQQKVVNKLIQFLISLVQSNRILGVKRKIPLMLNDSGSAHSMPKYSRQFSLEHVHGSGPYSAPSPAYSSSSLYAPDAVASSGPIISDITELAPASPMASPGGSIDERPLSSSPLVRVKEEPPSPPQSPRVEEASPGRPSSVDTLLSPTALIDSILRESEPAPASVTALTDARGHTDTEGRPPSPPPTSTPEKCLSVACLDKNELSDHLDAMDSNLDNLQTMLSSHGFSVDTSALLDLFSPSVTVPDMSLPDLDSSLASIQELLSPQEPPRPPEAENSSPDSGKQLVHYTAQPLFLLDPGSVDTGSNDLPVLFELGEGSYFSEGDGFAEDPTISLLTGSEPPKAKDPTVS
Sequence of Hepatocyte nuclear factor 3-beta (Homo sapiens) (Q9Y261 whole entry, looked up): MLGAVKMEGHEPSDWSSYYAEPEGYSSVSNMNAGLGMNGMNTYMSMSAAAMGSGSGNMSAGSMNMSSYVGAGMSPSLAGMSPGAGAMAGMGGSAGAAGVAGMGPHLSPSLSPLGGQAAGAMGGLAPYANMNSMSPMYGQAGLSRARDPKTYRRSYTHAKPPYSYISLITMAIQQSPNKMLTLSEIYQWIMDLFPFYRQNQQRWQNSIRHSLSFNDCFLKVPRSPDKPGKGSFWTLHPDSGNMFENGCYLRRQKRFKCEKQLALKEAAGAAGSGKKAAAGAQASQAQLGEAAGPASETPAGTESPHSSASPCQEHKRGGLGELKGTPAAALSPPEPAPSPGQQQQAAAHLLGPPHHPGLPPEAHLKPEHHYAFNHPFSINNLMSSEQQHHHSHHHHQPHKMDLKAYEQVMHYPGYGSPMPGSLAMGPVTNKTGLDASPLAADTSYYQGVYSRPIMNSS
Sequence of Hepatocyte nuclear factor 6 (Homo sapiens) (Q9UBC0 whole entry, looked up): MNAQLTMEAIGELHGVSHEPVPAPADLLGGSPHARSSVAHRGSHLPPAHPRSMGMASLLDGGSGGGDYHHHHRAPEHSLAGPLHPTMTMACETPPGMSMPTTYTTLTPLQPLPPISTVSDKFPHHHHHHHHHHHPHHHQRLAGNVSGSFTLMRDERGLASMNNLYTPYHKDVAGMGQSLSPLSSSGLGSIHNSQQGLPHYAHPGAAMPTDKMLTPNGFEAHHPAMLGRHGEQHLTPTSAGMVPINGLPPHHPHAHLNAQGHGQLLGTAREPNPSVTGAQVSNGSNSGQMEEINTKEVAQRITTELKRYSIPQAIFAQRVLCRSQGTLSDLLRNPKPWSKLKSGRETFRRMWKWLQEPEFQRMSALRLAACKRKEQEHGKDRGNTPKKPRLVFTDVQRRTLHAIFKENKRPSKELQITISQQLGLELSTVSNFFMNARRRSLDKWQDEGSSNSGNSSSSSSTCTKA
Sequence of Hypoxia-inducible factor 1-alpha (Homo sapiens) (Q16665 whole entry, looked up): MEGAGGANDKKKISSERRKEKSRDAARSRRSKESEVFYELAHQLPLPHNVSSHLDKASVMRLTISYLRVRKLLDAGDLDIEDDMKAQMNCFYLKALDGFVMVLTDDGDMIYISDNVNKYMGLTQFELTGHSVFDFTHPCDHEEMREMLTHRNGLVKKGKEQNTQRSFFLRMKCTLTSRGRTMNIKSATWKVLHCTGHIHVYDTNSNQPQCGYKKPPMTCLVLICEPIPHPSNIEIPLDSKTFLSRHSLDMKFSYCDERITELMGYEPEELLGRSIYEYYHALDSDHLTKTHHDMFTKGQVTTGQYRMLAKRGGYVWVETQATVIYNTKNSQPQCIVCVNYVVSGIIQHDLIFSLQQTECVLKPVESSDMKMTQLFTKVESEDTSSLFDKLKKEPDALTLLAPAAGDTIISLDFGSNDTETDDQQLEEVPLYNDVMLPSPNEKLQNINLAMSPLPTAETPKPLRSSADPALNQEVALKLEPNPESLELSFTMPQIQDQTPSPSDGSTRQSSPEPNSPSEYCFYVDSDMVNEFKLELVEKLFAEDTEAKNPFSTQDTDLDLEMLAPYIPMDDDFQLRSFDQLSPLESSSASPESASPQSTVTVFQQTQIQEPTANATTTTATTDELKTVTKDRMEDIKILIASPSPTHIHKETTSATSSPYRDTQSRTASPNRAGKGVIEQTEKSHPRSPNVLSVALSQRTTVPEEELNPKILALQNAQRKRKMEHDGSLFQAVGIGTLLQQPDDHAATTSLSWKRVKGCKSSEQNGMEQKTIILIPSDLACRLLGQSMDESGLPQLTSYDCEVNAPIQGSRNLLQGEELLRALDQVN

With `CCCCCCOc1cc(C)c(O)c(C)c1C`, the result in assay [1], in [2], in assay [3], in assay [4], in assay [5] and in [6] was inactive. The call in assay [7], in assay [8], in assay [9], in assay [10], in assay [11] and in [12] was inactive. For the same molecule, the molecule was called inactive in assay [13], in [14], in assay [15] and in assay [16]. The AC50 in assay [17] is 18.2 µM (active).
As for `CC(C)C1=CC2=CC[C@@H]3[C@](C)(CCC[C@@]3(C)C(=O)O)[C@H]2CC1`, the outcome in assay [1], in [2], in assay [4], in assay [5], in [6] and in [7] was inactive. Besides, the molecule was classed as inactive in [8], in [9], in assay [11], in assay [12], in [13] and in [15]. Also, in assay [18], the outcome was inactive. Besides, the half-maximal activity concentration (AC50) in assay [3] is 60.3 µM (active); in assay [10], 119 µM (active); in assay [14], 100 µM (active); in [16], 145 µM (active); in [17], 106 µM (active).
Regarding `CC1=NC(C)OC1C` (stereo unspecified), the outcome in assay [1], in assay [2], in [3], in assay [4], in assay [6] and in [7] was inactive. Moreover, the molecule was classed as inactive in assay [8], in [19], in [9], in assay [10], in assay [12] and in assay [13]. Further, the result in assay [14], in assay [15], in assay [17] and in [18] was inactive. For the same molecule, the figures for the AC50 in assay [11] and in [16] were 100 µM (active) and 160 µM (active), respectively.
In the case of `CC[C@H]1OC(=O)[C@H](C)[C@@H](O[C@H]2C[C@@](C)(OC)[C@@H](O)[C@H](C)O2)[C@H](C)[C@@H](O[C@@H]2O[C@H](C)C[C@H](N(C)C)[C@H]2O)[C@](C)(O)C[C@@H](C)C(=NOCOCCOC)[C@H](C)[C@@H](O)[C@]1(C)O`, the result in assay [1], in [2], in assay [3], in assay [4], in [6] and in assay [7] was inactive. In addition, the result in [8], in assay [19], in assay [9], in assay [20], in [10] and in assay [11] was inactive. Moreover, the outcome in assay [12], in [13], in assay [14], in assay [15], in [16] and in assay [17] was inactive.

Usually AC50 stands for the concentration at which the activity in the assay is half-maximal.
